p53ts 32C kill – qHTS Screen for Compounds that Selectively Target Cancer Cells with p53 Mutations: Cytotoxicity of p53ts Cells at the Permissive Temperature | H1299-p53A138V at 32C, ATP luminescence viability, 24 h | Potency, µM (doses to about 46.1 µM), most hits filed as cytotoxic | 130,000 compounds, 0.93% hits; further: nearly all actives have a fitted effect of over 55% in size
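Viability by ATPlite luminescence after 24 h compound treatment (up to 46 uM) at the permissive 32C. Cells are H1299 carrying p53 A138V. Scale runs from DMSO basal to 100 uM tamoxifen as full kill; AC50 from Hill fits.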
HEK293 cAMP cs – qHTS Assay for Agonists of the Thyroid Stimulating Hormone Receptor: Activators of Intracellular cAMP Concentrations in Parental HEK 293; 73,000 compounds, 2.5% hits; parental HEK293 CNG cAMP sensor, membrane potential fluorescence; Potency, µM (top dose mostly 57.1 µM), most hits filed as activators; further: nearly all actives have a fitted effect of over 55% in size
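Parental HEK 293 cells stably expressing a modified CNG channel (no TSHR) report cAMP rise as membrane depolarization. Membrane potential dye with 100 uM RO 20-1724 was loaded for 60 min at room temperature, then compound added for 30 min; fluorescence read at 590 nm.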
p53ts 39C kill – qHTS Screen for Compounds that Selectively Target Cancer Cells with p53 Mutations: Cytotoxicity of p53ts Cells at the Nonpermissive Temperature; 130,000 compounds, 1.5% hits; AID 902, 2007; H1299-p53A138V viability at 39C, ATP luminescence, 24 h; Potency, µM (doses to about 46.1 µM), usual class: cytotoxic; further: nearly all actives have a fitted effect of over 55% in size
TSHR ag – qHTS Assay for Agonists of the Thyroid Stimulating Hormone Receptor | Thyrotropin receptor (Homo sapiens), P16473 | HEK293-CNG-TSHR cells (CNG channel as cAMP sensor), membrane potential dye, cAMP | Potency, µM (series often up to 57.1 µM), hits mostly activators | 73,000 compounds, 0.48% hits | AID 926, 2007; active means well fitted activation curve with a large enough effect in the main read-out, with a control signal flat, not every such curve was filed as active; inconclusive means small, poorly fitted or top-dose-only effect, or a change in a side signal; inactive means no such curve, though single readings can be large or run the other way; reference of the percent scale not stated here;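 further: the control signal comes from parental cells without the receptor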
Target sequence (P16473 whole entry, looked up): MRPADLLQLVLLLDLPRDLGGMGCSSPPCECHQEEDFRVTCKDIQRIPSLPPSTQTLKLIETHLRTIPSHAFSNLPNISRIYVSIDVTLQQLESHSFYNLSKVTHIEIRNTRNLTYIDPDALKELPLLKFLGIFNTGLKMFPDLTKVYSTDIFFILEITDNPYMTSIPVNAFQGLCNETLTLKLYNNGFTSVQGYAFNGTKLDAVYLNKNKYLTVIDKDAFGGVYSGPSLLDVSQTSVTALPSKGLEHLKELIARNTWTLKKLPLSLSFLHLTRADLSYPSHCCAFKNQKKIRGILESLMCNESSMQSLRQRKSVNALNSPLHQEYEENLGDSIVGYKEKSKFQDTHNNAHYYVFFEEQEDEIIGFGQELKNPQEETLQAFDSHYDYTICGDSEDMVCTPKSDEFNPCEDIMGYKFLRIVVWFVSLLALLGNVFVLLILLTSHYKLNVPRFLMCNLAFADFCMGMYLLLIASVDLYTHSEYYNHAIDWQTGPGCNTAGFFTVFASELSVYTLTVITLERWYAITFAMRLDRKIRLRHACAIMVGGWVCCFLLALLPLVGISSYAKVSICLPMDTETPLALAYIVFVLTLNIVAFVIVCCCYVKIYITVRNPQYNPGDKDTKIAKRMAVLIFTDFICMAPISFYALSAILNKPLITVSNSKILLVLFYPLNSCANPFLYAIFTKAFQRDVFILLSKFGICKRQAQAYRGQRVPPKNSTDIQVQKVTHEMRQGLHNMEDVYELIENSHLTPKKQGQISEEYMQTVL
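cAMP rise detected as CNG-channel membrane depolarization by fluorescent dye (emission 590 nm), 30 min after compound, following 60 min dye loading containing 100 uM RO 20-1724 at room temperature. Cells: TSHR/CNG HEK 293, with parental CNG HEK 293 as control.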
Imprint erasure – qHTS Assay for Compounds that Induce Erasure of Genomic Imprints; Potency, µM (titrated, usually from 60.7 µM), actives largely listed as activators; 110,000 compounds, 0.02% hits; mouse ES Peg3-LacZ reporter, beta-gal luminescence, 40 h
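Imprint erasure is scored as LacZ activity from the silenced maternal Peg3 allele in feeder-free female ES cells cultured 40 h with LIF. Luminescence is normalized to in-plate negative controls and fitted to the Hill equation.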
IkB signaling – IkB Signaling. AID 445, 2006. ABC-DLBCL IkBa-CBG/CBR dual luciferase ratio, 4 h; response scale: scaled: untreated 0%, proteasome inhibitor 100%. 110,000 compounds, 0.04% hits. Potency, µM (titrated, usually from 57.1 µM); active means well fitted curve in the direction sought with a large enough effect in the signal ratio, not every such curve was filed as active; inconclusive means small, poorly fitted or top-dose-only effect, or a change in a side signal; the % refers to the signal ratio;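 further: the direction sought is a rising ratio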
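In this assay, an IκBα–CBG68 fusion accumulates when IKK-driven degradation is blocked; native CBR normalizes for cell number. OCI-Ly3 cells were treated 4 h with compound and doxycycline, then green and red light read after Chroma-Glo addition.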
Hits are given with their value; [ ] = dose if it differs, or a comment. In the library only some 3.1% were active in any assay of this set; here they are far more common. Unless noted, the call rests on the fitted dose curve; in most records, active means well fitted curve in the direction sought with a large enough effect; inconclusive means small, poorly fitted or top-dose-only effect, or another doubt; inactive means no such curve, though single readings can be large; an effect the other way counts as inactive or inconclusive.

How did COc1ccccc1CCn1c(=O)c(-c2ccccc2)nc2cncnc21 do in these assays?
p53ts 32C kill: inactive; HEK293 cAMP cs: 3.98µM; p53ts 39C kill: inactive; TSHR ag: inconclusive; IkB signaling: inactive[11.4 µM]

Results for COc1ccc2nc(SCC(=O)N(C)C3CCCCC3)c(C#N)cc2c1 ?
p53ts 32C kill: inactive; HEK293 cAMP cs: 25.1µM; p53ts 39C kill: inactive; TSHR ag: inconclusive; Imprint erasure: inactive; IkB signaling: inconclusive

How did CN1C(=O)CC(C(=O)Nc2ccc(C(=O)O)cc2)SC1=Nc1ccc(Cl)cc1 (stereo not drawn) do in these assays?
p53ts 32C kill: inactive; p53ts 39C kill: inactive; Imprint erasure: inactive[10.9 µM]; IkB signaling: inactive

How did O=c1[nH]c(Nc2nc3ccccc3o2)nc2c1CCCC2 do in these assays?
p53ts 32C kill: 12.6µM; HEK293 cAMP cs: inactive; p53ts 39C kill: inconclusive; TSHR ag: inactive

How did Cc1ccc(CSc2nc3cccnc3n2Cc2ccc(C(=O)NCc3ccco3)cc2)cc1 do in these assays?
p53ts 32C kill: 5.6µM

How did Cc1cc(Br)ccc1OCC(=O)N(Cc1nc(-c2ccccc2)no1)C(C)C do in these assays?
p53ts 32C kill: inactive; HEK293 cAMP cs: 10µM; p53ts 39C kill: inactive; TSHR ag: inconclusive; Imprint erasure: inactive; IkB signaling: inconclusive

How did Cc1cccc(NC(=O)c2sc(NC(=O)c3ccco3)c(C#N)c2C)c1C do in these assays?
p53ts 32C kill: inactive; HEK293 cAMP cs: inactive; p53ts 39C kill: inactive; TSHR ag: inactive; IkB signaling: inactive

What do the screens show for `COc1ccc(-c2ccc(-c3nnc(-c4cc(OC)ccc4OC)o3)cc2)cc1`?
p53ts 32C kill: inactive; HEK293 cAMP cs: inactive; p53ts 39C kill: inactive; TSHR ag: inactive[11.4 µM]; Imprint erasure: inactive; IkB signaling: inactive

How did CC(C)OC(=O)c1cn(-c2ccccc2)nc1-c1ccco1 do in these assays?
p53ts 32C kill: inactive; HEK293 cAMP cs: inactive; p53ts 39C kill: inactive; TSHR ag: 25µM; Imprint erasure: inactive; IkB signaling: inactive

What do the screens show for `COc1cccc(N(C(=O)Cn2nnc(-c3ccc(C)o3)n2)C(C(=O)NC(C)(C)C)c2cccs2)c1` (stereo not drawn)?
p53ts 32C kill: inactive; p53ts 39C kill: inactive

Results for Cc1cccn2c(=O)cc(COc3cccc(NC(=O)c4ccccc4F)c3)nc12 ?
p53ts 32C kill: inactive; p53ts 39C kill: 7.94µM; Imprint erasure: inactive[10.9 µM]; IkB signaling: inconclusive

What do the screens show for `O=C1CCSC2(C(=O)N(Cc3ccc(F)cc3)c3ccccc32)N1c1ccc(Cl)cc1` (stereo not drawn)?
p53ts 32C kill: inactive; p53ts 39C kill: inactive; Imprint erasure: inactive[10.9 µM]; IkB signaling: inconclusive

How did CCS(=O)(=O)Nc1ccc(-c2cn3ccsc3n2)cc1 do in these assays?
p53ts 32C kill: inconclusive; p53ts 39C kill: inconclusive; Imprint erasure: inactive[10.9 µM]; IkB signaling: inactive

Results for [Cu].[O-]/N=C1/C(=[OH+])Nc2ccccc21.[O-]Nc1c(O)[nH]c2ccccc12 ?
p53ts 32C kill: inactive[9.22 µM]; HEK293 cAMP cs: inactive[11.4 µM]; p53ts 39C kill: inactive[9.22 µM]; TSHR ag: inactive[11.4 µM]; IkB signaling: inactive[11.4 µM]

What do the screens show for `COC(=O)[C@@]1(Cc2ccc(F)cc2)[C@H]2c3cc(C(=O)N(C)C)n(Cc4ccccc4)c3C[C@H]2CN1C(=O)c1ccccc1`?
p53ts 32C kill: inactive; HEK293 cAMP cs: 10µM; p53ts 39C kill: inactive; TSHR ag: inconclusive; Imprint erasure: inactive

Results for CC1(C)CCCC(C)(C)N1CC(O)COCCOc1ccc(Br)cc1 (stereo not drawn) ?
p53ts 32C kill: inconclusive; p53ts 39C kill: 4.47µM

What do the screens show for `CCc1ccc(NC(=O)CC2C(=O)N(c3cccc(OC)c3)C(=O)N2C2CCCC2)cc1` (stereo not drawn)?
p53ts 32C kill: inactive; p53ts 39C kill: inactive; Imprint erasure: inactive[10.9 µM]; IkB signaling: inactive

Results for CCCCC(CC)CNC(=O)c1ccc(Cn2c(=O)[nH]c3cc(OC)c(OC)cc3c2=O)cc1 (stereo not drawn) ?
p53ts 32C kill: inconclusive; p53ts 39C kill: 4µM; Imprint erasure: inactive[10.9 µM]; IkB signaling: inconclusive

What do the screens show for `COc1cc(C2c3c(-c4ccccc4O)n[nH]c3C(=O)N2Cc2ccco2)ccc1OCC(C)C` (stereo not drawn)?
p53ts 32C kill: inconclusive; p53ts 39C kill: 20µM; Imprint erasure: inactive[10.9 µM]; IkB signaling: inconclusive

Results for CCc1cccc(C)c1NC(=O)CCn1nc(C)c2c(C)n(-c3ccccc3)nc2c1=O ?
p53ts 32C kill: inactive; p53ts 39C kill: inactive; Imprint erasure: inactive[10.9 µM]; IkB signaling: inactive

How did O=C(O)[C@H]([C@H]1NCCS1)N1C(=O)c2ccccc2C1=O do in these assays?
p53ts 32C kill: inactive[9.22 µM]; HEK293 cAMP cs: inactive[11.4 µM]; p53ts 39C kill: inactive[9.22 µM]; TSHR ag: inactive[11.4 µM]; IkB signaling: inactive[11.4 µM]

How did Cc1ccc2sc(N(Cc3cccnc3)C(=O)CCOc3ccccc3)nc2c1C do in these assays?
p53ts 32C kill: inactive; p53ts 39C kill: inactive; Imprint erasure: inconclusive; IkB signaling: inconclusive

What do the screens show for `Brc1ccc(C2=Nn3c(nnc3-c3n[nH]c4c3CCC4)SC2)cc1`?
p53ts 32C kill: inactive; HEK293 cAMP cs: 13µM; p53ts 39C kill: inactive; TSHR ag: inconclusive; Imprint erasure: inactive; IkB signaling: inactive

How did O=c1c(-c2cccs2)nc2cnc(N3CCNCC3)nc2n1-c1ccccc1 do in these assays?
p53ts 32C kill: inactive; HEK293 cAMP cs: inactive; p53ts 39C kill: inactive; TSHR ag: inactive; IkB signaling: inactive[11.4 µM]
